According to PubChem BioAssay (EPA / NIEHS):
Results filed as inconclusive are left out. Active and inactive are the calls of the source. The calls were made as follows: active = hit-call score of the fitted dose curve at least 0.9, where 1 is the maximum; inconclusive = response in the unintended direction; inactive = score below 0.9.

These molecules were tested against Nuclear receptor subfamily 1 group I member 2 (Homo sapiens) (UniProt O75469) (assay: ATG_PXR_TRANS: Attagene TRANS-FACTORIAL HepG2 Assay for human Pregnane X Receptor (PXR) (AID 2283008)).
Sequence of Nuclear receptor subfamily 1 group I member 2 (Homo sapiens) (O75469 whole entry, looked up): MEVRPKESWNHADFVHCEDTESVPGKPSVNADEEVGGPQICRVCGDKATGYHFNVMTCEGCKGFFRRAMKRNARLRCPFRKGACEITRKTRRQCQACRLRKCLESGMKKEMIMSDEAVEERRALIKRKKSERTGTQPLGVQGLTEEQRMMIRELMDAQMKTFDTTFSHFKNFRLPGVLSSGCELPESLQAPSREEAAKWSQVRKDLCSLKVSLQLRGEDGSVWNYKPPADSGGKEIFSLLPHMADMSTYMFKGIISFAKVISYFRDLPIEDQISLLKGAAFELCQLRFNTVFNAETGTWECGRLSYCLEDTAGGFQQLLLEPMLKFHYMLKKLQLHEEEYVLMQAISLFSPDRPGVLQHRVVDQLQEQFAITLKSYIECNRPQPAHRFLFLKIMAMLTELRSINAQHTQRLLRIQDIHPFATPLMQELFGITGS
Protocol: ATG_TRANS is a cell-based, multiplexed-readout assay that uses HepG2, a human liver cell line, with measurements taken at 24 hours after chemical dosing in a 24-well plate.ATG_PXR_TRANS is one of 30 assay component(s) measured or calculated from the ATG_TRANS assay. It is designed to make measurements of mRNA induction, a form of inducible reporter, as detected with fluorescence intensity signals by Reverse transcription polymerase chain reaction (RT-PCR) and Capillary electrophoresis technology.Data from the assay component ATG_PXR_TRANS was analyzed into 1 assay endpoint. This assay endpoint, ATG_PXR_TRANS, was analyzed in the positive analysis fitting direction relative to DMSO as the negative control and baseline of activity. Using a type of inducible reporter, measures of mRNA for gain-of-signal activity can be used to understand the reporter gene at the transcription factor-level as they relate to the gene NR1I2. Furthermore, this assay endpoint can be referred to as a primary readout, because this assay has produced multiple assay endpoints where this one serves a reporter gene function. To generalize the intended target to other relatable targets, this assay endpoint is annotated to the nuclear receptor intended target family, where the subfamily is non-steroidal.
Human liver HepG2 cells are transiently transfected with multiple reporter transcription units (MRTUs) in 6-well plates using FuGene 6 reagent (Roche; 3 ml FuGene/1 mg DNA). The MRTU constructs are regulated by a cis-regulating element (promoter). […] A major difference between the CIS and TRANS system is that in CIS activities of endogenous TFs are measured, whereas the TRANS assay evaluates changes in activities of exogenous, chimeric NR-Gal4 proteins. […] At the end of 24 hour incubation, total RNA was isolated using TriZol reagent (Invitrogen). The isolated RNA is then reverse-transcribed using oligo(dT) primer and Mo-MLV reverse transcriptase (Invitrogen) with DNAse I (Ambion) treatment for 30 min. The one-tenth of the produced cDNA was amplified by PCR using Taq DNA polymerase (Invitrogen) and two reporter sequence-specific primers. The PCR products were fluorescently labeled by primer extension with 6-arboxyfluorescein (6-FAM) 5'-labeled reporter sequence-specific primer (2 min at 95 C, 20 s at 68 C and 10 min at 72 C) and these products were digested with 5U of HpaI (New England Biolabs) for 2h at 37 C. The fragments were purified using Qiaquick PCR columns (Qiagen), analyzed on an ABI 3130xL genetic analyzer (Applied Biosystems) with peak positions identified by using a set of X-rhodamine (ROX)-labeled MapMarker1000 molecular weight standards (BioVentures). The raw capillary electrophoresis data was processed using Attagraph software (Attagene).

Structure (SMILES)	AC50	outcome
c1cc[c]([Bi]([c]2ccccc2)[c]2ccccc2)cc1	2.73 µM (active)	–
CCCCCC1CCCC(=O)O1 (stereo not given)	–	inactive
C=CCOCC(CC)(CO)COCC=C	–	inactive
CCCCCCCCCCCCCCCCCC[N+](C)(C)C	25 µM (active)	–
C=CC(C)(CCC=C(C)C)OC(=O)c1ccccc1 (stereo not given)	8.68 µM (active)	–
CC/C=C\CC1=C(C)CCC1=O	–	inactive
CCCCOC(=O)COc1ccc(Cl)cc1Cl	–	inactive
CCC(C)C1N=C(C)C(C)S1 (stereo not given)	4.45 µM (active)	–
c1ccc(CNc2ncnc3nc[nH]c23)cc1	–	inactive
CCCCCCCCCCCCCC	–	inactive
O=C1CCCCCCCCCCCCCC1	26.6 µM (active)	–
C/C=C(\C)C(=O)OCC/C=C\CC	–	inactive
CCCCCCCCCCC1CO1 (stereo not given)	–	inactive
COC(=O)CCSCCC(=O)OC	–	inactive
C=C(C)C(=O)OCC1CCCO1 (stereo not given)	–	inactive
CN(C)CCC(c1ccc(Cl)cc1)c1ccccn1 (stereo not given)	–	inactive
NC(N)=Nc1nc(CSCCC(N)=NS(N)(=O)=O)cs1	–	inactive
CC1=C(CC=O)C(C)(C)CCC1	1.38 µM (active)	–
CCC(=O)OCc1ccc(OC)cc1	31.6 µM (active)	–
CC1=C(CC(=O)O)c2cc(F)ccc2/C1=C\c1ccc(S(C)=O)cc1 (stereo not given)	26.5 µM (active)	–

Structure (SMILES)	AC50	outcome
Brc1ccc(Oc2ccc(Br)cc2)cc1	7.35 µM (active)	–
C=C1CC[C@H]2C[C@@H]1C2(C)C	10.4 µM (active)	–
CCCCC(CC)COC(=O)CS (stereo not given)	–	inactive
O=C(O)c1cc(Cl)cc(Cl)c1O	–	inactive
F[B-](F)(F)F	–	inactive
Nc1ccc(S(=O)(=O)Nc2cnc3ccccc3n2)cc1	–	inactive
Cc1cccnc1	–	inactive
CCOC(=O)c1ccccc1	–	inactive
[O-][n+]1ccc(Cl)cc1	–	inactive
CCCCn1cc[n+](C)c1	–	inactive
Oc1ccc(Oc2ccccc2)cc1	–	inactive
COc1c2occc2cc2ccc(=O)oc12	14.5 µM (active)	–
O=C(c1ccccc1)c1ccccc1O	34.4 µM (active)	–
C[C@H]1C[C@H]2[C@@H]3CCC4=CC(=O)C=C[C@]4(C)[C@@]3(F)[C@@H](O)C[C@]2(C)[C@@]1(O)C(=O)CO	0.685 µM (active)	–
CC(=O)CCc1ccccc1	–	inactive
c1cc(N(CC2CO2)CC2CO2)ccc1Cc1ccc(N(CC2CO2)CC2CO2)cc1 (stereo not given)	–	inactive
CC(C)=CCOC(=O)c1ccccc1	–	inactive
CC/C=C\CCCCCO	–	inactive
Cc1ccnc(N)c1	–	inactive
CN(C)Cc1cc(C(C)(C)C)c(O)c(C(C)(C)C)c1	–	inactive
